Assay outcomes: PubChem BioAssay, National Center for Advancing Translational Sciences (NCATS)
Pf growth 48h = Primary qHTS for delayed death inhibitors of the malarial parasite plastid, 48 hour incubation; Potency, µM (top dose mostly 28.7 µM), for inactives: top-dose activity change, negative = inhibition, hits mostly inhibitors; P. falciparum luciferase growth in erythrocytes, 48 h; 310,000 tested, 5.9% active; note: potency is the fitted concentration of half-maximal effect; % is set by controls: 0 for no effect and ±100 for the full control effect
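Growth was read as firefly luciferase luminescence after a 48 h, 37 C, 5% CO2 exposure of compounds to reporter-bearing P. falciparum cultures (0.1% parasitemia, 2% hematocrit final) in Albumax-supplemented RPMI 1640.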
Pf growth 96h = Primary qHTS for delayed death inhibitors of the malarial parasite plastid, 96 hour incubation; P. falciparum luciferase reporter growth, 96 h; Potency, µM (titrated, usually from 28.7 µM), without a hit: at the top dose activity change, negative = inhibition, most hits filed as inhibitors; 320,000 tested, 6.9% active; AID 504834, 2011; note: potency is the fitted concentration of half-maximal effect; % is set by controls: 0 for no effect and ±100 for the full control effect
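Erythrocytes infected with luciferase-expressing P. falciparum were dispensed at 2% hematocrit and 0.05% parasitemia (final), then incubated with compounds 96 hours at 37 C in 5% CO2. Luminescence after detection reagent addition reported growth.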
Sm TGR inh = qHTS Assay for the Inhibitors of Schistosoma Mansoni Peroxiredoxins. purified TGR, DTNB reduction, TNB absorbance 405 nm. Potency, µM (doses to about 114 µM), for the others: at the top dose activity change, negative = inhibition, hits mostly inhibitors. 360,000 tested, 3% active. AID 485364, 2010; note: potency is the fitted concentration of half-maximal effect; % is set by controls: 0 for no effect and ±100 for the full control effect; nearly all actives have a fitted effect of over 60% in size
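First, TGR (20 nM dispensed) and NADPH were mixed with compound. Second, a 15 min room-temperature incubation followed. Third, further NADPH and then DTNB were added to start the reaction. Finally, TNB absorbance was monitored kinetically.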
HCMV antiviral = qHTS Assay for inhibitors of the human cytomegalovirus (HCMV). HFF cells, HCMV-luciferase reporter, 72 h; stronger effect = lower value. activity change, negative = inhibition, % at 57.5 µM. 410,000 tested, 4.5% active; in the data active = activity change below about -60%; inconclusive = no clear call, values can overlap the other calls; inactive = above about -39%; note: % is set by controls: 0 for no effect and ±100 for the full control effect
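Human foreskin fibroblasts infected with luciferase-reporter HCMV at MOI 1 PFU/cell, compounds at two doses. Luciferase measured 72 h post infection; normalized to buffer-only basal and Salinomycin (10uM) controls.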
HCV inhibitor = qHTS Assay for Inhibitors of Hepatitis C Virus (HCV); Huh7.5.1 HCVcc-Cre infection, luciferase reporter, 44 h; Potency, µM (highest dose often 41.8 µM), for inactives: at the top dose activity change, negative = inhibition, most hits filed as inhibitors; 340,000 tested, 3.4% active; note: potency is the fitted concentration of half-maximal effect; % is set by controls: 0 for no effect and ±100 for the full control effect
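Compounds are dispensed onto cells plated 4 h earlier at 1,000 per well, with HCVcc-Cre virus (about 0.5 moi) added next. Following 44 h of culture, luminescent signal is measured for 15 sec after 15 min with substrate at room temperature.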
SARS PLpro yeast = qHTS of Yeast-based Assay for SARS-CoV PLP | Potency, µM (top dose mostly 32.9 µM), for the others: top-dose activity, positive = growth rescue, usual class: activators | 330,000 tested, 0.19% active | S. cerevisiae expressing SARS-CoV PLpro, growth rescue | AID 485353, 2010; calls by dose curve; note: potency is the fitted concentration of half-maximal effect; 0% is about no effect; nearly all actives have a fitted effect of over 55% in size
Starred values were filed as active, the others as inactive; i = inactive; ? = inconclusive; · = no result shown. Sampled rows, rich in hits. Any-hit rate of the full collection: about 15%. Unless noted, calls come from the whole dose curve; as a rule, active = well fitted curve in the direction sought with a large enough effect; inconclusive = small, poorly fitted or top-dose-only effect, or another doubt; inactive = no such curve, though single readings can be large; an effect the other way counts as inactive or inconclusive.

SMILES	Pf growth 48h	Pf growth 96h	Sm TGR inh	HCMV antiviral	HCV inhibitor	SARS PLpro yeast
O=C(CSc1nc(=O)n(Cc2ccco2)c2c1CCC2)NCc1ccccc1	·	·	-9%	-11	·	·
Cc1cccc(N(Cc2ccccc2)C(=O)c2cc(S(=O)(=O)N3CCOCC3)ccc2Cl)c1	12µM*	?	-1%	?	?	3%
CCCC(NCC(=O)Nc1cc(S(=O)(=O)N2CCOCC2)ccc1OC)c1ccccc1 (stereo not given)	12µM*	12µM*	-7%	13	?	-2%
Cc1nn(-c2ccc(C(F)(F)F)cn2)c(C)c1Oc1ccccc1O	·	8.3µM*	-2%	-23	-21%	-7%
COC(=O)Oc1ccc(/C=N/NC(=O)CSCc2ccc(Cl)cc2)cc1OC	15%	97%	-7%	-60*	?	-9%
CCN(CC(=O)Nc1c(F)cccc1F)C(=O)CSC(=S)N1CCCC1	?	?	-30%	2	-7%	2%
Cc1cc(Cl)c(S(=O)(=O)N2CCCC2)cc1OCC(=O)NC1CCCCC1	·	0.083µM*	17%	-96*	?	-4%
Cc1cc(C)c(S(=O)(=O)N2CCN(c3ccc([N+](=O)[O-])c(NCc4ccco4)c3)CC2)c(C)c1	?	3.7µM*	8%	?	?	-1%
Cc1ccc(/C=C2/SC(=S)N(CCCC(=O)Nc3ccc(O)cc3)C2=O)cc1	?	3%	9%	-100*	-26%	-2%
COc1cc(/C=N/NC(=S)NC2CC3CC2C2C=CCC32)ccc1O (stereo not given)	8.3µM*	?	8%	?	?	-4%
O=C(Nc1ccc2ccccc2c1)c1ccc(Cl)cc1	222%	5.2µM*	6%	58	0%	13%
Clc1ccccc1-c1nn2c(-c3ccccn3)nnc2s1	8.3µM*	-16%	-3%	-39	-18%	3%
CC(C)(C)CC(C)(C)NC(=O)C(Nc1ccccc1)c1ccccc1F (stereo not given)	·	·	·	48	·	·
O=C(NCCCN1CCCC1=O)C(=O)NCC1OCCCN1S(=O)(=O)c1ccccc1 (stereo not given)	·	·	·	-15	·	·
COC(=O)c1c(C(=O)OC)c(-c2ccc(OC)cc2)n2c1CS(=O)(=O)C2	?	?	50µM*	-74*	-3%	-1%
CCOc1ccc(N2CC(C(=O)Nc3ccccc3N3CCOCC3)CC2=O)cc1 (stereo not given)	·	-17%	22%	1	-4%	-2%
Cc1nc2nc[nH]n2c(=O)c1NS(C)(=O)=O	2%	?	-2%	15	14%	9%
O=C(c1cc2ccccc2o1)N(Cc1nnc(-c2ccccc2Cl)o1)C1CC1	12%	31%	5%	25	?	-3%
O=c1cc(CS(=O)(=O)c2ccccc2)nc(-c2ccncc2)[nH]1	12µM*	?	-1%	-26	11%	1%
O=S(=O)(NCCCNS(=O)(=O)c1c(F)cccc1F)c1ccc2c(c1)OCCO2	-2%	3%	-18%	-14	·	-30%
O=C(CN1C(=O)COc2ccccc21)NCCCN1CCOCC1	10%	2%	0%	27	8%	3%
CCc1ccc(NC(=O)CSc2ncc(S(=O)(=O)c3cc(C)ccc3C)c(=O)[nH]2)cc1	·	·	-11%	-1	·	·
CN(c1ccccc1)S(=O)(=O)c1ccc(C(=O)OCC(=O)NCc2ccco2)cc1	·	4%	25µM*	-1	22%	3%
Cc1ccc(S(=O)(=O)N(C)C)cc1NC(=O)CSc1nc2ccccc2[nH]1	?	9.3µM*	-2%	-2	-4%	7%
Cc1ccc(NC(=O)c2cc(-c3ccc(Br)s3)nc3ccccc23)cc1F	·	·	-1%	-16	·	·
SMILES	Pf growth 48h	Pf growth 96h	Sm TGR inh	HCMV antiviral	HCV inhibitor	SARS PLpro yeast
O=C(CCSc1nnc2scc(-c3ccccc3)n12)NCc1ccc2c(c1)OCO2	-13%	25%	-3%	-3	-27%	-7%
CCN1C(=O)[C@H]2[C@@H](c3ccc(-c4ccc(Cl)c(Cl)c4)cc3)N[C@@](C)(C(=O)OC)[C@H]2C1=O	?	?	?	-8	2%	-9%
Cc1ccc(S(=O)(=O)N2CCN(Cc3ccco3)CC2)c(C)c1	?	?	-7%	-6	-7%	2%
COc1ccc(C(=O)N2CCN(c3ccccn3)CC2)cc1[N+](=O)[O-]	-3%	?	4%	-80*	-26%	0%
COc1ccc(C(=O)O/N=C(\N)c2ccc(OC)c(OC)c2)cc1	?	1%	-2%	69	4%	-3%
CCn1cc(C(=O)N(C)c2cc(C)ccc2OC)c2cc(OC)c(OC)cc2c1=O	·	5%	-3%	·	4%	2%
Cc1nc(-c2ccc(S(=O)(=O)Nc3cc(Cl)ccc3C)cc2)co1	·	·	16%	29	·	·
Cc1ccccc1C(=O)Nc1ccc2c(C#N)c3nc4ccccc4nc3n2c1	2%	0%	-25%	-65*	1%	14%
Cc1cc(NC(=O)CS(=O)(=O)c2cn(Cc3ccccc3Cl)c3ccccc23)no1	0%	0.59µM*	-2%	?	?	7%
CSc1ccc(CN2CCC(Oc3ccc(C(=O)N4CCCC4)cc3)CC2)cc1	?	-8%	-19%	-14	-16%	-15%
CCCCOn1c(C)c(C(C)=O)c2c3no[n+]([O-])c3ccc21	?	91%	7%	-17	-10%	2%
CCCCCCCCN1C(=O)[C@H](CC(=O)NCCC(C)C)C[C@@]2(C(=O)OC)CCCCC=C12	·	·	·	14	·	·
N#Cc1c(NC(=O)COC(=O)C2CC3C=CC2C3)oc(-c2ccccc2)c1-c1ccccc1 (stereo not given)	-88%	9.3µM*	-12%	37	1%	-9%
CCS(=O)(=O)N1CCN(c2ccnc3cc(Cl)ccc23)CC1	12µM*	10µM*	-2%	-4	-19%	0%
CC(C)N(C(=O)CSc1ccc(S(=O)(=O)N2CCCCC2)cn1)c1ccccc1	8.3µM*	?	-2%	-8	?	0%
O=C(C1CCN(S(=O)(=O)N2CCC3(CC2)OCCO3)CC1)N1CCc2ccccc2C1	·	5.2µM*	2%	52	-10%	3%
O=C(NC(=S)Nc1ccc(Cc2ccncc2)cc1)c1ccccc1Cl	-14%	134%	-14%	-36	2%	17%
O=C(c1ccccc1F)N1CCN(S(=O)(=O)c2ccc(S(=O)(=O)N3CCCCC3)cc2)CC1	14%	31%	-25%	-8	14%	1%
COc1ccnc(N=CNOCc2cccc(C(F)(F)F)c2)c1C#N	8%	15µM*	5%	-13	9%	-2%
CCN1C=CC(=C2C(=O)c3ccccc3C2=O)C=C1	?	?	-8%	-89*	-7%	-26%
Cn1cc([C@]2(O)C(=O)Nc3ccc(OC(F)(F)F)cc32)c2ccccc21	·	·	·	110	·	·
